According to PubChem BioAssay AID1159580 (chemical genetic matrix, 2015):
Several values for one entry are separate records, joined by “and”; a condition that tells them apart may be missing. Identical values can stand only once. Hit rate of the full screen: of about 5,500 compounds, about 2,000 (36%) were called active. Inconclusive results (about 18%) are left out. Rule as the data show it: active = normalized growth mostly below about 0.91 (no sharp cut-off); inconclusive = no clear call, values can overlap the other calls; inactive = mostly above about 0.92. The list shows a part of the results.

Assay: chemical genetic growth profiling, strain panel (AID 1159580);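 also: tested at 20 µM; growth read once vehicle control cultures reached saturation at 30 °C; 1 = growth at the plate median or of vehicle wells; lower values mean less growth of the strain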
Conditions: S. cerevisiae deletion strains, growth OD

Measured: normalized growth

CC1(C)S[C@@H]2[C@H](NC(=O)[C@H](N)c3ccccc3)C(=O)N2[C@H]1C(=O)O
inactive: locus YAL021C, strain ccr4, hits give low values 0.98 | locus YAL026C, strain drs2, hits give low values 0.971 | locus YAL030W, strain snc1, hits give low values 0.987 | locus YBL061C, strain skt5, hits give low values 0.973 | locus YBR009C, strain hhf1, hits give low values 1 | locus YBR021W, strain FUR4, hits give low values 1.01 | locus YBR023C, strain chs3, hits give low values 0.967 | locus YBR171W, strain sec66, hits give low values 0.977 | locus YBR229C, strain ROT2, hits give low values 1.01 | locus YBR231C, strain swc5, hits give low values 0.999 | locus YBR279W, strain paf1, hits give low values 0.954 | locus YCL011C, strain gbp2, hits give low values 0.95 | locus YCL016C, strain dcc1, hits give low values 0.942 | locus YCL029C, strain bik1, hits give low values 0.998 | locus YCL061C, strain MRC1, hits give low values 0.973 | locus YCL069W, strain vba3, hits give low values 0.98 | locus YCR088W, strain abp1, hits give low values 0.975 | locus YDL005C, strain med2, hits give low values 0.979 | locus YDL035C, strain GPR1, hits give low values 1.02 | locus YDL040C, strain nat1, hits give low values 0.971 | locus YDL074C, strain BRE1, hits give low values 1.01 | locus YDL101C, strain DUN1, hits give low values 1.01 | locus YDL134C, strain PPH21, hits give low values 1.01 | locus YDL185W, strain tfp1, hits give low values 1 | locus YDL192W, strain arf1, hits give low values 1.03 | locus YDR001C, strain nth1, hits give low values 0.971 | locus YDR069C, strain doa4, hits give low values 0.965 | locus YDR101C, strain arx1, hits give low values 1.01 | locus YDR137W, strain rgp1, hits give low values 0.945 | locus YDR150W, strain NUM1, hits give low values 1.02 | locus YDR159W, strain sac3, hits give low values 0.981 | locus YDR162C, strain NBP2, hits give low values 1.03 | locus YDR195W, strain ref2 0.961 | locus YDR297W, strain sur2, hits give low values 0.976 | locus YDR318W, strain mcm21, hits give low values 1.01 | locus YDR334W, strain swr1, hits give low values 0.961 | locus YDR335W, strain msn5, hits give low values 0.948 | locus YDR388W, hits give low values 1 | locus YDR392W, strain spt3, hits give low values 0.888 | locus YDR502C, strain sam2, hits give low values 1.01 | locus YEL003W, strain gim4, hits give low values 0.98 | locus YEL037C, strain rad23, hits give low values 0.979 | locus YEL061C, strain CIN8 (second series), hits give low values 0.97 | locus YEL061C, strain CIN8, hits give low values 1.01 | locus YER015W, strain faa2, hits give low values 0.961 | locus YER016W, strain bim1, hits give low values 0.955 | locus YER110C, hits give low values 0.991 | locus YER111C, strain swi4, hits give low values 0.96 | locus YER155C, strain BEM2 (second series), hits give low values 1.03 | locus YER155C, strain BEM2, hits give low values 1 | locus YER167W, strain BCK2, hits give low values 1.01 | locus YFR010W, strain ubp6, hits give low values 0.996 | locus YGL078C, strain dbp3, hits give low values 0.999 | locus YGL086W, strain mad1, hits give low values 1 | locus YGL167C, strain pmr1, hits give low values 0.987 | locus YGL173C, strain kem1, hits give low values 0.984 | locus YGL227W, strain vid30, hits give low values 0.974 | locus YGL240W, strain doc1, hits give low values 0.991 | locus YGL248W, strain PDE1, hits give low values 1.02 | locus YGL253W, strain hxk2, hits give low values 0.944 | locus YGR135W, strain pre9, hits give low values 1.01 | locus YGR229C, strain SMI1, hits give low values 1.03 | locus YGR252W, strain gcn5, hits give low values 1.03 | locus YHR013C, strain ard1, hits give low values 0.938 | locus YHR027C, strain rpn1, hits give low values 0.97 | locus YHR030C, strain SLT2, hits give low values 1.01 and 1.03 | locus YHR079C, strain IRE1 (second series), hits give low values 1 | locus YHR079C, strain IRE1, hits give low values 1.03 | locus YHR094C, strain hxt1, hits give low values 0.994 | locus YHR129C, strain ARP1, hits give low values 1.01 | locus YHR142W, strain chs7, hits give low values 0.924 | locus YHR200W, strain rpn10, hits give low values 1 | locus YIL066C, strain RNR3, hits give low values 1.03 | locus YIL073C, strain SPO22, hits give low values 1.04 | locus YIL125W, strain kgd1, hits give low values 1 | locus YIR030C, strain dcg1, hits give low values 1.01 | locus YJL092W, strain hpr5, hits give low values 0.973 | locus YJL095W, strain BCK1 (second series), hits give low values 0.989 | locus YJL095W, strain BCK1, hits give low values 1.01 and 1.04 | locus YJL115W, strain asf1, hits give low values 0.94 | locus YJL129C, strain trk1, hits give low values 0.913 | locus YJL134W, strain LCB3, hits give low values 1.01 | locus YJL154C, strain vps35, hits give low values 0.97 | locus YJL164C, strain tpk1, hits give low values 0.977 | locus YJL166W, strain qcr8, hits give low values 0.998 | locus YJL168C, strain set2, hits give low values 1 | locus YJL187C, strain SWE1 (second series), hits give low values 1 | locus YJL187C, strain SWE1, hits give low values 0.988
